Screens as filed in PubChem.
Shown are actives, neighbours in structure and some others; about 2.2% of the full set was active somewhere.
Nrf2 activator: qHTS of Nrf2 Activators | AID 624171, 2012 | 0.31% of 410,000 active | AREc32 ARE-luciferase reporter (MCF7-derived line), luminescence, 24 h | Potency, µM (highest dose often 46.1 µM), for the others: top-dose activation, actives largely listed as activators; also: % of control where 0% means no effect; nearly all actives have a fitted effect of over 65% in size
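ARE-driven firefly luciferase activity in AREc32 cells measured after a 24 hr compound exposure at 37 deg C, using Steady-Glo reagent and a 30 min room-temperature hold.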
Nrf2 inh: Nrf2 qHTS screen for inhibitors; A549 ARE-Fluc reporter, luciferase luminescence, 18-24 h; Potency, µM (top dose mostly 46 µM), for the others: at the highest dose activity change, negative = inhibition, usual class: inhibitors; 2.1% of 360,000 active; AID 504444, 2011; also: % is scaled to controls: 0 for no effect and ±100 for the full control effect; nearly all actives have a fitted effect of over 60% in size
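A549 ARE_Fluc cells (5000/well, 5% FBS OPTI-MEM) pre-incubated 2 h, then treated with compounds 18-24 h at 37C/5% CO2 in concentration-response. CellTiter-Fluor viability read first; BugLite luciferase luminescence after 15 min at room temperature gives Nrf2 activity.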
Pin1 inhibitor: qHTS Assay to Find Inhibitors of Pin1; 0.009% of 390,000 active; Pin1 FP peptide displacement, HiFluor488, 10 min; Potency, µM (series often up to 115 µM), inactives show top-dose activity, negative = inhibition, most hits filed as inhibitors; active = well fitted inhibition curve with a large enough effect in the polarisation, with a control signal flat, not every such curve was filed as active; inconclusive = small, poorly fitted or top-dose-only effect, or effect the other way, or a change in a side signal; inactive = no such curve, though single readings can be large or run the other way; the % refers to the polarisation; also: % is scaled to controls: 0 for no effect and ±100 for the full control effect
Target sequence (Q13526 whole entry, looked up): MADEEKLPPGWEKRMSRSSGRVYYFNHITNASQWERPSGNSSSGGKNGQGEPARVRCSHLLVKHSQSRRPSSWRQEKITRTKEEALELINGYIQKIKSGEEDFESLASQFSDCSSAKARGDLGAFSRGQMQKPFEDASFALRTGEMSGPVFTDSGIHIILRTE
A549 viability: Nrf2 qHTS screen for inhibitors: counterscreen for cytotoxicity; 0.16% of 390,000 active; Potency, µM (highest dose often 46 µM), inactives show at the highest dose activity change, negative = cytotoxicity, hits mostly inhibitors; A549 ARE-Fluc cells, CellTiter-Fluor viability, 18-24 h; also: % is scaled to controls: 0 for no effect and ±100 for the full control effect
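A549 ARE-Fluc cells in 5% FBS OPTI-MEM, 5000 cells/well, rested 2 h then exposed to compounds in concentration-response for 18-24 h at 37 °C. Viability by CellTiter-Fluor fluorescence (Ex 405/Em 525) after 30 min; luciferase luminescence (BugLite, 15 min, RT) read afterwards.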
An asterisk follows results filed as active; ! = a repeat was not active. Unless noted, calls follow the shape of the dose curve; as a rule, active = well fitted curve in the direction sought with a large enough effect; inconclusive = small, poorly fitted or top-dose-only effect, or another doubt; inactive = no such curve, though single readings can be large; an effect the other way counts as inactive or inconclusive. Potency is read from the fitted curve at half-maximal effect.

For CCOC(=O)c1c(NC(=O)c2cc(=O)c3cc(C)ccc3o2)sc2c1CCCC2 the results were Nrf2 activator -0.5%, Nrf2 inh 5.1%, Pin1 inhibitor -7.3% and A549 viability 3.9%.
COc1ccc(Cn2nnnc2CN2CCC(c3nc4ccccc4s3)CC2)cc1 was read as Nrf2 activator -0.6%, Nrf2 inh 23.1µM*, Pin1 inhibitor -12.6% and A549 viability -2.6%.
`O=C(N/N=C/c1sc(N2CCOCC2)nc1-c1ccccc1)c1ccc(O)cc1` gave Nrf2 activator 2.8%, Nrf2 inh -7.7%, Pin1 inhibitor 14.6% and A549 viability -18.4%.
`Cc1ccc(Cl)cc1N1CCN(C(=O)C(C)n2ncn3cccc3c2=O)CC1` (stereo not given) gave Nrf2 activator 0.1%, Nrf2 inh 18.4µM*!, Pin1 inhibitor -2.4% and A549 viability inconclusive.
For COc1cc(/C=N/NC(=O)c2cc(-c3ccccc3)sc2N)cc(OC)c1OC the results were Nrf2 activator 4.6%, Nrf2 inh 16.4µM*, Pin1 inhibitor 9.0% and A549 viability -12.3%.
`CC(=O)Oc1ccc2cc(-c3nc4c(s3)CCc3ccccc3-4)c(=O)oc2c1` gave Nrf2 inh -7.4%, Pin1 inhibitor inconclusive and A549 viability inconclusive.
`O=C1c2ccccc2NC(c2ccccc2OCc2ccccc2)N1Cc1ccco1` (stereo not given) gave Nrf2 inh inconclusive, Pin1 inhibitor 7.3% and A549 viability -13.8%.
`CC(Oc1ccc(Cl)cc1Cl)C(=O)Nc1ccc(O)cc1` (stereo not given) gave Nrf2 activator 0.8%, Nrf2 inh 1.4%, Pin1 inhibitor -9.3% and A549 viability 10.8%.
C=CC(=O)Nc1cccc(CN2C(=O)N(c3cc(OC)cc(OC)c3)Cc3cnc(NCCCCN(CC)CC)nc32)c1 was read as Nrf2 activator 5.8%, Nrf2 inh -8.3%, Pin1 inhibitor 1.6% and A549 viability 6.51µM*.
`COc1ccc(C(=O)Nc2nc(-c3ccc([N+](=O)[O-])cc3)c(-c3ccccc3)s2)cc1` gave Nrf2 activator 0.0%, Nrf2 inh 13µM*, Pin1 inhibitor inconclusive and A549 viability -29.3%.
`CCOC(=O)c1cnc2ccc(OC)cc2c1Nc1cccc(C(C)=O)c1` gave Nrf2 activator 7.6%, Nrf2 inh 16.4µM*, Pin1 inhibitor 110.5% and A549 viability inconclusive.
For CC(=O)Nc1nc2ccccc2n1Cc1ccccc1 the results were Nrf2 activator -0.5%, Nrf2 inh 1.1%, Pin1 inhibitor 2.5% and A549 viability -13.2%.
`O=C(N/N=C(\c1ccccc1)c1ccccn1)c1cccc([N+](=O)[O-])c1` gave Nrf2 activator 0.0%, Nrf2 inh 9.2µM*, Pin1 inhibitor 4.1% and A549 viability -13.6%.
Screening CN(C)S(=O)(=O)c1cccc(NC(=O)CCc2nc3sc4c(c3c(=O)[nH]2)CCCC4)c1 returned Nrf2 activator 1.5%, Nrf2 inh 16.4µM*, Pin1 inhibitor 17.7% and A549 viability -15.7%.
Screening Clc1ccc(Cn2cc3c(n2)-c2cc4ccccc4n2C3)cc1 returned Nrf2 inh 0.3%, Pin1 inhibitor -3.6% and A549 viability 0.1%.
COc1ccc(-n2c(=S)[nH]c3cc(C(=O)Nc4cc(C(N)=O)ccc4OC)ccc3c2=O)c(OC)c1 was read as Nrf2 activator 0.2%, Nrf2 inh -10.8%, Pin1 inhibitor 23.4% and A549 viability -2.4%.
`COc1cc(NC(=O)CN2c3cccc4cccc(c34)S2(=O)=O)cc(OC)c1OC` gave Nrf2 activator 3.1%, Nrf2 inh 23.1µM*, Pin1 inhibitor -6.9% and A549 viability -11.8%.
Screening C=CCc1cccc(C=Nc2c[nH]c(=O)[nH]c2=O)c1O returned Nrf2 activator -0.3%, Nrf2 inh -18.8%, Pin1 inhibitor -4.9% and A549 viability -15.9%.
Cc1nn(-c2ccccc2)c(OC(=O)c2ccccc2Br)c1S(=O)(=O)c1ccccc1 was read as Nrf2 activator -0.7%, Nrf2 inh 1.2%, Pin1 inhibitor -0.4% and A549 viability 0.8%.
For C=C1CCN(C(C)C(=O)OCc2cccc(C)c2)S(=O)(=O)c2ccccc21 (stereo not given) the results were Nrf2 inh 10.3%, Pin1 inhibitor -15.2% and A549 viability 3.3%.
Screening O=C(CNC(=O)c1cccc(OC(F)F)c1)Nc1ccc(Cl)cc1 returned Nrf2 activator 0.1%, Nrf2 inh 25.9µM*, Pin1 inhibitor -0.4% and A549 viability -8.0%.
